This passage reports z-score and composite z-score results from PubChem BioAssay.

Activity calls are given as the source filed them.

The target of assay [1] is NADPH oxidase 5 (Homo sapiens) (UniProt Q96PH1). In words: NOX5-dependent H2O2 signal modulators, primary screen, NOX inhibitor project, cell-based, HEK293-NOX5, Amplex Red fluorescence (AID 1161). As to conditions: HEK293-NOX5, ionomycin, 45 min, higher = more signal.
Assay [2] in a line: A549 cell viability effects, profiling panel, calcein-AM fluorescence, 48 h, basal (AID 1162). Also: test concentration not given here. As to conditions: higher = more signal.
The nature of assay [3]: adipocyte viability effects, profiling panel, cell-based, 3T3-L1 adipocytes, calcein-AM fluorescence, 48 h, basal (AID 1163). Also: test concentration not given here. As to conditions: 3T3-L1 adipocytes viability, higher = more signal.
Assay [4] can be described thus: HepG2 cell viability effects, profiling panel, calcein-AM fluorescence, 48 h, basal (AID 1164). Also: test concentration not given here. As to conditions: higher = more signal.
A short description of assay [5]: MM1S cell viability effects, profiling panel, calcein-AM fluorescence, 48 h, basal (AID 1165).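 Also: viability of MM1S multiple myeloma cells under basal unstimulated conditions; test concentration not given here.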 As to conditions: higher = more signal.
Assay [6] can be described thus: basal RPMI8226 viability, no added stimulus, profiling panel, cell-based, calcein-AM fluorescence, 48 h, PK04 Diversity Set (AID 1166).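 Also: cells grown under basal conditions without added stimulus; test concentration not given here.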 As to conditions: RPMI8226 myeloma viability, higher = more signal.
Assay [7] in a line: basal HepG2 mitochondrial membrane potential changes, profiling panel, cell-based, JC-1 fluorescence, 24 h, 100 nL compound (AID 1167). Also: test concentration not given here. As to conditions: higher = more signal.
A short description of assay [8]: basal 3T3-L1 adipocyte mitochondrial potential changes, profiling panel, cell-based, JC-1 fluorescence, 3T3-L1 adipocytes, 24 h, 100 nL compound (AID 1168). Also: test concentration not given here. As to conditions: JC-1 mitochondrial fluorescence, higher = more signal, called active from +8 up or from −8 down.
The nature of assay [9]: basal RPMI8226 mitochondrial membrane potential changes, profiling panel, cell-based, JC-1 fluorescence, 24 h, 100 nL compound (AID 1169). Also: test concentration not given here. As to conditions: RPMI8226 myeloma, JC-1 mitochondrial potential fluorescence, higher = more signal.
A short description of assay [10]: basal MM1S mitochondrial membrane potential changes, profiling panel, cell-based, JC-1 fluorescence, 24 h, 100 nL compound (AID 1170). Also: test concentration not given here. As to conditions: higher = more signal.
A short description of assay [11]: A549 lung cancer cell viability effects, profiling panel, resazurin fluorescence, 24 h, PK04 Diversity Set (AID 1171). Also: test concentration not given here. As to conditions: higher = more signal, called active from +8 up or from −8 down.
The nature of assay [12]: HepG2 liver cancer cell viability effects, profiling panel, resazurin fluorescence, 24 h, PK04 Diversity Set (AID 1172). Also: test concentration not given here. As to conditions: higher = more signal.
Assay [13] is described as follows: basal S. cerevisiae growth modulation, no modifier, primary screen, OD600, strain BY4716, 24 h, basal condition (AID 1173). As to conditions: OD600, 24 h, higher = more signal, called active from +8 up or from −8 down.
Assay [14] is described as follows: MM1S myeloma cell viability, profiling panel, resazurin fluorescence, basal, 24 h, PK04 Diversity Set (AID 1174).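 Also: MM1S multiple myeloma cell line; test concentration not given here.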 As to conditions: higher = more signal, called active from +8 up or from −8 down.
In assay [15] the target is Dihydroorotate dehydrogenase (quinone), mitochondrial (Plasmodium falciparum (isolate 3D7)) (UniProt Q08210). Kind of assay: PfDHODH enzyme inhibitors, primary screen, biochemical, C-terminal His tag, absorbance 600 nm (AID 1175).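 Also: recombinant parasite enzyme with a five histidine tag at its C terminus; test concentration not given here.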 As to conditions: DCIP absorbance 600 nm, higher = more signal, called active from +8 up or from −8 down.
Assay [16] can be described thus: S. cerevisiae RM11-1a growth modifiers, primary screen, strain RM11-1a, OD600, basal, 24 h (AID 1177).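 Also: cultures grown under basal conditions with no added stressor; test concentration not given here.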 As to conditions: OD600, 24 h, higher = more signal, called active from +8 up or from −8 down.
The nature of assay [17]: E. coli acrAB mutant growth effects, primary screen, E. coli filamentation inducers, strain DRC39, OD650, 24 h (AID 1178).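 Also: growth measured as culture turbidity by optical density at 650 nm; test concentration not given here.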 As to conditions: higher = more signal, called active from +8 up or from −8 down.
The nature of assay [18]: E. coli acrAB mutant growth effects, primary screen, E. coli filamentation inducers, strain DRC39, OD650, 48 h (AID 1179).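 Also: screen aims at cell division blockers that make cells filament.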 As to conditions: E. coli DRC39 delta-acrAB growth, higher = more signal, called active from +8 up or from −8 down.
Assay [19] is described as follows: RPMI8226 myeloma cell viability, profiling panel, resazurin fluorescence, basal, 24 h, PK04 Diversity Set (AID 1180).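 Also: RPMI8826 multiple myeloma cell line at 5000 cells per well; test concentration not given here.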 As to conditions: higher = more signal.
The target in assay [20] is E3 ubiquitin-protein ligase XIAP (Homo sapiens) (UniProt P98170). In words: XIAP binders, primary screen, biophysical, small-molecule microarray, fluorescence 635 nm (AID 1181).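 Also: score merges 667 nm emission and signal to noise over triplicate slides.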 As to conditions: small-molecule microarray binding, higher = more signal.
Sequence of E3 ubiquitin-protein ligase XIAP (Homo sapiens) (P98170 whole entry, looked up): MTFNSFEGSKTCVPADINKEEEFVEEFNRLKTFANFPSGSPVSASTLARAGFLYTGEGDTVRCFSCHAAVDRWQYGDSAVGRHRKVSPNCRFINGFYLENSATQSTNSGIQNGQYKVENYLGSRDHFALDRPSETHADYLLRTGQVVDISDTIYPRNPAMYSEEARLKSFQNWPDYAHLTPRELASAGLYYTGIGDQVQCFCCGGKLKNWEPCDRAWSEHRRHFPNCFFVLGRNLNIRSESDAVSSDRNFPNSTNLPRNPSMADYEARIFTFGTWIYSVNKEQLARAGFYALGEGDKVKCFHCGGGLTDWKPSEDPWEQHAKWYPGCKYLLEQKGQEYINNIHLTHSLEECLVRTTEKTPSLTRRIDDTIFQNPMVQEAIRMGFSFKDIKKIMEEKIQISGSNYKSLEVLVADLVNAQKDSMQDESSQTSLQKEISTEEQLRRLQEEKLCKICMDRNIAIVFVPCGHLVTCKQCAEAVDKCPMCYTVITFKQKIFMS

Sequence of NADPH oxidase 5 (Homo sapiens) (Q96PH1 whole entry, looked up): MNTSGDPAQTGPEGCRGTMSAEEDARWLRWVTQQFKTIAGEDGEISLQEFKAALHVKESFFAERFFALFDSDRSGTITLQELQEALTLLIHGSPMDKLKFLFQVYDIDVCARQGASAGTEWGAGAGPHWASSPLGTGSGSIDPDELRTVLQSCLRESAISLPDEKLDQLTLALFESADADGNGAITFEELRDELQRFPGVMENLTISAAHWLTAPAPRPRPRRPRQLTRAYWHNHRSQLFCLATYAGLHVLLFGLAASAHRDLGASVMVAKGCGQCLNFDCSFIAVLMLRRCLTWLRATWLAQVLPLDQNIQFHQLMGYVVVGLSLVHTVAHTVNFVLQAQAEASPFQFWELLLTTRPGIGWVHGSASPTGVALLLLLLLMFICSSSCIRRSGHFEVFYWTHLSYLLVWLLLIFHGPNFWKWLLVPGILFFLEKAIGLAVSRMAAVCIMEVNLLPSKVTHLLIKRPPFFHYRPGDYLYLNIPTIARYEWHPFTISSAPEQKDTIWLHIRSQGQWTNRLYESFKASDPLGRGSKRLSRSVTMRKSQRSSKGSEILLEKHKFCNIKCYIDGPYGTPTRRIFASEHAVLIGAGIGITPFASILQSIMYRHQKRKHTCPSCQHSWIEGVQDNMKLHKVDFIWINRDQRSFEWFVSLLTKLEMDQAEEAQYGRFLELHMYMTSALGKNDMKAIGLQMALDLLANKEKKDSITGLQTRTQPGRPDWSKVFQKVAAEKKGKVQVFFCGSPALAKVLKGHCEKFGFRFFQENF
Sequence of Dihydroorotate dehydrogenase (quinone), mitochondrial (Plasmodium falciparum (isolate 3D7)) (Q08210 whole entry, looked up): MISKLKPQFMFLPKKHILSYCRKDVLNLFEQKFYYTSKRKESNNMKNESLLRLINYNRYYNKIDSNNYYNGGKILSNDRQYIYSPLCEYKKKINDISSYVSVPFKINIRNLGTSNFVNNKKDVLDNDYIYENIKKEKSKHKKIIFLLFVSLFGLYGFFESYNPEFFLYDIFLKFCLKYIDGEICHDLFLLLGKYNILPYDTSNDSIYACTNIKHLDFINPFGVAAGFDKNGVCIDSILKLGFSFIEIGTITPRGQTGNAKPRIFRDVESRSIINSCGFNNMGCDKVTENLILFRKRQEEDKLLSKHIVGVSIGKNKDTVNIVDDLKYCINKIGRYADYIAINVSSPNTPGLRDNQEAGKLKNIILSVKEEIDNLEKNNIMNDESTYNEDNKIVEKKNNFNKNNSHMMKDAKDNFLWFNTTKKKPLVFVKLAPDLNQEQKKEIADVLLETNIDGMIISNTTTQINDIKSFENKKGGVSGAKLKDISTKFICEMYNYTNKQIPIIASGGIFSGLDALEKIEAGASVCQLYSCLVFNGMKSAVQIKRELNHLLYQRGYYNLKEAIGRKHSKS

In the case of `Cc1ccc(N2C(=O)c3ccccc3[C@](C)(C(=O)NCC(F)(F)F)[C@@H]2c2ccc(CO)cc2)nc1`, the z-score in assay [1] is 1.22; in assay [2], 0.708; in assay [3], 1.45; in assay [4], 0.529; in assay [5] it was -0.436; in [6], -1.45. Also, the z-score in assay [7] was -0.106; in assay [8], -0.603 (inactive); in assay [9], 0.54; in assay [10], 1.04; in [11] it was 0.451 (inactive); in [12] it was 0.125. For the same compound, the z-score in assay [13] is -1.08 (inactive); in assay [14], 1.57 (inactive); in assay [16], 0.216 (inactive); in [17], 0.24 (inactive); in [18], 0.536 (inactive); in assay [19], 1.4. Further, the composite z-score was 0.534 (inactive) in assay [15] and 0.0506 in [20].
With `O=c1n(-c2ccccc2)c(=O)n2n1CC(COc1ccccc1)=C1[C@@H](CCc3ccccc3)OB(O)C[C@@H]12`, the z-score in [1] is -1.03; in assay [2] it was 1.81; in [3], 0.0728; in [4], -0.28; in assay [5], -0.0893; in [6], -0.364. Also, the z-score in assay [7] was -0.251; in assay [8], 1.31 (inactive); in assay [9], -0.555; in assay [10], 0.615; in assay [11], -0.665 (inactive); in assay [12], 0.312. In addition, the z-score in assay [13] is -2.19 (inactive); in assay [14] it was -0.933 (inactive); in assay [16], -0.424 (inactive); in assay [17], 2.4 (inactive); in assay [18] it was 1.4 (inactive); in assay [19], -0.672. For the same compound, the composite z-score in assay [15] was 0.91 (inactive); in assay [20], -0.144.
As to `C#CCOc1ccc(C[C@H]2C(=O)O[C@H](Cc3ccccc3)[C@H](/C=C/C3CC3)N2CC#C)cc1`, the z-score in [1] is -1.52; in [2], -0.743; in assay [3], 0.892; in [4] it was -0.99; in [5], -1.63; in assay [6], -1.89. For the same compound, the z-score in [7] is 2.08; in assay [8], 0.476 (inactive); in [9], -0.599; in assay [10], 0.0151; in assay [11], 1.51 (inactive); in assay [12] it was 1.71. For the same compound, the z-score in [13] is -0.783 (inactive); in [14], 0.35 (inactive); in [16] it was 1.29 (inactive); in assay [17] it was 2.66 (inactive); in assay [18], 1.81 (inactive); in assay [19] it was 0.915. The composite z-score is 0.656 (inactive) in assay [15] and -0.144 in assay [20].
For the compound `NC(=O)N1C(=O)C2C(C1=O)C1C=C(c3ccc(CO)cc3)C2C(C2CC2)N1Cc1cc2c(cc1Br)OCO2` (stereo not given), the z-score in assay [1] is -0.201; in assay [2] it was 0.485; in assay [3] it was 1.32; in [4], -0.282; in assay [5] it was -0.767; in [6] it was -1.11. Moreover, the z-score in [7] was 1.26; in [8], 1.44 (inactive); in assay [9], -0.3; in [10] it was 0.463; in assay [11], 0.761 (inactive); in [12], 0.627. The z-score in assay [13] is -3.17 (inactive); in assay [14], 0.814 (inactive); in [16], -1.02 (inactive); in assay [17] it was 1.36 (inactive); in [18], 0.422 (inactive); in assay [19] it was 0.298. Moreover, the composite z-score was -0.692 (inactive) in assay [15] and -0.143 in assay [20].
On to `O=C1O[C@H](c2ccccc2)[C@H](c2ccccc2)N2[C@H]1[C@@H](C(=O)Nc1nc3ccccc3s1)[C@]1(C(=O)Nc3ccc(C#CCCO)cc31)[C@H]2c1ccccc1OCCO`, for which the z-score in assay [1] is 2.14; in assay [2] it was -0.655; in assay [3], 1.87; in assay [4], 0.383; in assay [5], -1; in assay [6] it was -0.198. For the same compound, the z-score in assay [7] was -2.75; in assay [8] it was 1.18 (inactive); in assay [9], -0.8; in [10], -1.16; in [11], 0.411 (inactive); in assay [12], 0.253. The z-score in [13] was 0.243 (inactive); in assay [14], 0.228 (inactive); in assay [16] it was 1.07 (inactive); in assay [17], 0.381 (inactive); in [18], 0.391 (inactive); in assay [19], -0.914. The values for the composite z-score in assay [15] and in assay [20] were -0.244 (inactive) and 0.15, respectively.
As for `COc1ccc(/C=C/C(=O)c2cccc(OCC(=O)OC(C)(C)C)c2)cc1`, the z-score in assay [1] is -3.7; in [2], 0.764; in assay [3], 0.934; in assay [4], 0.158; in assay [5] it was -2.97; in assay [6], -2.67. The z-score in assay [7] is 0.528; in assay [8], 0.342 (inactive); in assay [9] it was -0.702; in [10], 0.656; in assay [11] it was 1.26 (inactive); in assay [12], 0.163. Further, the z-score in assay [13] is -1.39 (inactive); in assay [14] it was 1.11 (inactive); in assay [16], -0.428 (inactive); in assay [17], 0.4 (inactive); in assay [18], 0.0785 (inactive); in assay [19], 1.76. Moreover, the composite z-score in [15] is 0.131 (inactive); in [20], 0.0374.
With `CC(C)CNC(=O)[C@@H]1c2ccccc2C(=O)N(Cc2ccc(OC(F)(F)F)cc2)[C@H]1c1ccc(CO)cc1`, the z-score in assay [1] is 1.57; in assay [2], 2.26; in assay [3], 0.18; in [4], 0.442; in [5], -0.201; in [6], 0.351. Further, the z-score in [7] is 2.64; in assay [8], 1.08 (inactive); in assay [9] it was 0.417; in assay [10], -0.881; in assay [11] it was 1.31 (inactive); in assay [12], 0.867. For the same compound, the z-score is -1.78 (inactive) in assay [13]; 1.33 (inactive) in assay [14]; -2.73 (inactive) in [16]; 1.38 (inactive) in assay [17]; 1.5 (inactive) in assay [18]; 1.13 in assay [19]. Besides, the composite z-score is -0.876 (inactive) in assay [15] and 0.205 in assay [20].
Consider `[N-]=[N+]=Nc1ccccc1[C@H]1OC(c2ccc(OCCCO)cc2)=N[C@@]1(Cc1ccccc1)C(N)=O`, for which the z-score is -0.45 in assay [1]; -0.297 in assay [2]; 1.26 in assay [3]; 0.13 in [4]; -3.09 in assay [5]; -3.37 in assay [6]. Moreover, the z-score in assay [7] is 0.912; in [8], 3.11 (inactive); in [9], -1.05; in assay [10], -1.45; in [11], -1.6 (inactive); in assay [12], 0.0234. Further, the z-score is -1.69 (inactive) in [13]; -1.29 (inactive) in [14]; 0.401 (inactive) in assay [16]; 2.24 (inactive) in assay [17]; 1.45 (inactive) in assay [18]; -1.96 in assay [19]. Also, the composite z-score in [15] is -0.227 (inactive); in assay [20] it was -0.0351.
